The campaign covered roughly 320,000 compounds. About 2,100 (0.66%) were called active. Roughly 53% stayed inconclusive and do not appear here. Calls come from the whole dose curve; as a rule, active = well fitted inhibition curve with a large enough effect in the signal ratio, with a control signal flat (not every such curve was filed as active); inconclusive = small, poorly fitted or top-dose-only effect, or effect the other way, or a change in a side signal; inactive = flat fitted curve, though single readings scatter; the % refers to the signal ratio. Only a selection was taken, and actives are over-represented in it overall.
Experiment: qHTS Assay for Lipid Storage Modulators in Drosophila S3 Cells;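 for cell number change: cells counted by Cell Tracker Red CMTPX staining in the red channel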; for lipid storage change, negative = inhibition: % is set by controls: 0 for no effect and ±100 for the full control effect
Conditions: BODIPY lipid droplet fluorescence, 18-24 h, cells fed with added oleic acid; cell number change: measured here: cell count max response; series mostly up to 46.1 µM
Method in brief: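 Laser-scanning cytometry quantifies lipid droplet accumulation (500–530 nm total intensity; droplet/cell object ratio) in oleic acid-fed (400 uM added) Drosophila S3 cells treated with a concentration series. 20 uM Triacsin C defined 100% inhibition.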
Potency is the fitted concentration of half-maximal effect.

| Compound | Potency | cell number change [%] | lipid storage change, negative = inhibition |
| --- | --- | --- | --- |
| c1ccc(-c2cnn3c(-c4ccccc4)c(-c4ccccc4)nc3n2)cc1 | 3.26 µM (active) | -3.03 |  |
| COc1ccccc1OCCC(=O)Nc1cccc(S(=O)(=O)N2CCCCC2)c1 | inactive | 9.54 |  |
| Cc1ccc(-c2noc(C3CCCN(C(=O)c4ccccc4Br)C3)n2)cc1 (centres undefined) | 18.4 µM (active) | -26.6 |  |
| CS(=O)(=O)c1ccc(N2CCOCC2)c(S(C)(=O)=O)c1 | inactive | 4.86 |  |
| CCOC(=O)c1ccc(N(CC(=O)NC2CCCCC2)C(=O)CNC(=O)c2ccco2)cc1 | inactive | 11.2 |  |
| COc1ccc(NC(=O)C2CC(c3ccccc3O)=NO2)cc1OC (centres undefined) | inactive |  |  |
| Cc1nn(C)c(Cl)c1CN1CCN(CCC(C)C)C(CCO)C1 (centres undefined) | inactive | 11.3 |  |
| COc1cccc(C(=O)Nc2ccc(C3CC3(Cl)Cl)cc2)c1 (centres undefined) |  |  | 15.6% [at 9.22 µM] (inactive) |
| O=C(CN1C(=O)S/C(=C\c2ccccc2F)C1=O)NC1C=CS(=O)(=O)C1 (centres undefined) | inactive | -3.44 |  |
| O=C(Sc1ccccc1)c1cccc(Cn2cc(C(F)(F)F)ccc2=O)c1 | inactive | 1.6 |  |
| CCC1Oc2ccccc2N(CC(=O)NC2CCCCC2)C1=O (centres undefined) | inactive | 2.82 |  |
| CCn1c(CNc2ccc(C)cc2)nnc1SCC(=O)NCc1ccccc1 | inactive | -12.4 |  |
| O=C(c1ccccc1)N1CCN(CC(O)COC2CCCCC2)CC1 (centres undefined) | inactive | 4.36 |  |
| C[n+]1ccc(/C=C/c2c[nH]c3ccccc23)cc1 | 4.11 µM (active) | 5.59 |  |
| CCCCCn1c(=O)[nH]c2cc(C(=O)N3CCN(CC)CC3)ccc2c1=O | inactive |  |  |
| Cc1noc(C)c1CSc1nnc(-c2ccccc2)o1 | inactive | 4.76 |  |
| Cc1ccc(S(=O)(=O)Nc2ccc3nc(C)sc3c2)c(C)c1 | 10.3 µM (active) | 24.9 |  |
| N=C1C(=O)OCC1c1ccccc1NC(=O)c1ccc(F)cc1 (centres undefined) | inactive | -9.08 |  |
| Cn1cnc(S(=O)(=O)N2CCN(c3cccc(C(F)(F)F)c3)CC2)c1 | inactive | 3.98 |  |
| COc1ccc(S(=O)(=O)N(C)CC(=O)N2CCCCCC2)cc1 | inactive | 7.92 |  |
| Cn1c(=O)oc2cc(S(=O)(=O)N3CCCCC3)ccc21 | inactive | 4.27 |  |
| CCC(=O)Nc1ccc(Oc2ccc3c(c2)C(=O)NC3=O)cc1 | inactive | -7.29 |  |

| Compound | Potency | cell number change [%] | lipid storage change, negative = inhibition |
| --- | --- | --- | --- |
| COc1ccc(S(=O)(=O)N2CCN(c3ccccn3)CC2)c(OC)c1 | inactive | -13 |  |
| O=C(Nc1ccc(NC(=O)c2cccc([N+](=O)[O-])c2)cc1)c1cccc([N+](=O)[O-])c1 | inactive | -4.74 |  |
| O=C(Nc1ccccc1O)c1nc(Cl)ccc1Cl | inactive | 9.99 |  |
| CNCc1ccccc1OCC(=O)Nc1ccccc1 | inactive | -38.8 |  |
| C(C#CCCCCCCCCC[n+]1ccccc1)#CCCCCCCCCC[n+]1ccccc1 | 13 µM (active) | 2.42 |  |
| CC(C)c1ccc(NC2CCCN(C(=O)c3ccccc3-c3ncc[nH]3)C2)cc1 (centres undefined) | inactive | -18.8 |  |
| O=C(Nc1ccc(N2CCOCC2)cc1)C1CC1 | inactive | 20.3 |  |
| Cc1cc(Cl)ccc1NC(=S)NCCc1ccc(Cl)cc1 | 16.4 µM (active) | -20.6 |  |
| CCCn1c(C)cc(C(=O)COc2ccc(S(=O)(=O)N(CC)CC)cc2[N+](=O)[O-])c1C | 25.9 µM (active) | -12.5 |  |
| CCOc1cccc(CNCCO)c1OCc1ccc(Cl)cc1 | inactive | -0.0822 |  |
| COc1ccccc1-n1c(SCC(=O)N2CCCCC2)nc(O)c(Cc2ccccc2)c1=O | inactive | -4.53 |  |
| CCOc1ccc(N2CC(C(=O)NCc3nnnn3-c3ccc(C)c(C)c3)CC2=O)cc1 (centres undefined) | inactive | 12.6 |  |
| Cc1nnsc1C(=O)N1CCN(c2ccc(F)cc2)CC1 | inactive | 6.97 |  |
| CN(C)S(=O)(=O)c1ccc(C(=O)Oc2coc(CSc3ncccn3)cc2=O)cc1 | inactive | 6.85 |  |
| CN(C)CCCNc1ccc(-c2cc(Nc3cccc(Cl)c3)ncn2)cn1 | inactive | 7.36 |  |
| O=C(NCCN1CCOCC1)c1cccn2c(=O)c3c4c(sc3nc12)CCCC4 | inactive | -12.5 |  |
| Cc1ccc(N(CC(=O)NC2CCCCC2C)S(=O)(=O)c2c(C)noc2C)cc1 (centres undefined) | inactive | 1.18 |  |
| CCOc1ccc(OCC)c(NC(=O)CCNS(=O)(=O)c2cc(Br)cnc2N)c1 | 1.3 µM (active) | -2.69 |  |
| O=C(Cn1cnc2ccccc2c1=O)c1ccccc1 | inactive | -5.21 |  |
| COCC(=O)N1CCN(c2cccc(Cl)c2)CC1 | inactive | -20.3 |  |
| CNC(=S)Nc1ccccc1-c1ccccc1 | inactive | 1.9 |  |
| COc1cccc(CNC(=O)C2CCCN(c3ncnc4c3nc3n4CCCCC3)C2)c1 (centres undefined) | inactive |  |  |
